CYP2C9 activ: activators of human CYP2C9; recombinant CYP2C9, luciferin-H conversion, luminescence; active compounds read high; factor 1 = untreated enzyme, 0 = blocked; activation factor at 5 µM; actives 1.4% (n = 96,000);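 active means activation factor of 2 or more for CYP2C9 at a 5 µM dose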;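 further: 0 = sulfaphenazole-blocked wells and 1 = vehicle-only wells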
Target sequence (P11712 whole entry, looked up): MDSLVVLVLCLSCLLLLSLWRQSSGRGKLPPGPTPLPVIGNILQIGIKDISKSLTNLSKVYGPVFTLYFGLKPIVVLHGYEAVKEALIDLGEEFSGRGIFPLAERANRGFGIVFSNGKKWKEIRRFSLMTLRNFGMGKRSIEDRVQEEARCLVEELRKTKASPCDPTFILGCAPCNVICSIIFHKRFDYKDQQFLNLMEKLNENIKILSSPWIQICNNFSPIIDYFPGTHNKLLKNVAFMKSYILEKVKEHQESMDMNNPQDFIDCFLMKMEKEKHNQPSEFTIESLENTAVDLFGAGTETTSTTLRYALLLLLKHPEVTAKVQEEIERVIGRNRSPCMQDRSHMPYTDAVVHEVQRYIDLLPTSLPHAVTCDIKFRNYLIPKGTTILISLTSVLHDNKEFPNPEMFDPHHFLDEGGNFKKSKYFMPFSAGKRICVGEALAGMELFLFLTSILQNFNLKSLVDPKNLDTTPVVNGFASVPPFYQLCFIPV
CYP2C9 inh: blocks human cytochrome P450 2C9. P11712. CYP2C9 Supersomes, luciferin-H conversion, luminescence. inhibition, % at 5 µM. actives 20% (n = 96,000);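 active means blocking of liver enzyme CYP2C9 beyond about 50% at 5 µM, limit read from the data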
PLAP activator: activators of human placental alkaline phosphatase; purified PLAP enzyme, luminescent substrate read-out; active compounds read high; actives 1.2% (n = 96,000); activation fold at 20 µM; P05187; in the data active means activation fold above about 2
CYP2C19 act: activators of human cytochrome P450 2C19 | activation factor at 5 µM | 96,000 tested, under 10 active | P33261 | AID 1025 | recombinant CYP2C19, luciferin-H EGE luminescence; active compounds read high; 0 = fully inhibited enzyme, 1 = untreated enzyme;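 active means activation factor of at least 2 at 5 µM in the primary screen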;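 further: 0 = wells with 2.5 mM tranylcypromine and 1 = vehicle-only wells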
CYP2C19 inh: human CYP2C19 inhibition | inhibition, % at 5 µM | actives 21% (n = 96,000) | CYP2C19 Supersomes, luciferin-H EGE luminescence, 30 min | P33261;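 active means CYP2C19 inhibition above a set limit at 5 µM in the primary screen, cut at about 50% in these data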;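 further: plate controls were negative control wells for no effect and 2.5 mM tranylcypromine positive control for full effect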
* marks the source's active call; other numbers are inactive results; . = not tested or not shown. Sampled rows, rich in hits. Any-hit rate of the full collection: about 31%.

SMILES	CYP2C9 activ	CYP2C9 inh	PLAP activator	CYP2C19 act	CYP2C19 inh
Cc1c(Cl)cccc1NC(=O)CCN1CCCCC1	1.1	-14	0.9	1.2	-19
O=C1CCCC2=C1C(c1ccncc1)c1c(nc(SCc3ccccc3Cl)[nH]c1=O)N2 (centres undefined)	0.1	95*	1.5	0.2	85*
CCN1C(c2ccccc2)C(C)C(=O)C(C)C1c1ccccc1 (centres undefined)	0.1	88*	0.7	0.3	65*
Cc1ccc(C)c(NC(=S)N2CCC(c3nc4ccccc4s3)CC2)c1	0.5	48	1.3	0.6	37
O=S(=O)(c1cccc(C(F)(F)F)c1)N1CCC(O)(c2cccnc2)CC1	1.1	-8	1.2	0.1	88*
CCOCCCNC(=O)c1cc2c(-c3ccc(Cl)cc3)nn(C)c2s1	0.5	49	1	0.4	61*
CCOC(=O)C1=C(C)N(C)C(C)=C(C(=O)OCC)C1c1ccc(C(=O)OC)cc1	0	99*	1.8	0	99*
O=C(Cc1coc2ccc3ccccc3c12)NCc1ccccc1	2.8*	-184	0.8	0.1	86*
C=CCNC(=S)N/N=C/c1ccc(OCc2ccccc2Cl)cc1	0.8	17	0.9	1.1	-14
Nc1nonc1C(=O)NCCNCc1ccccc1	1.1	-10	1	1	-4
COc1cccc(C(N)CC(=O)O)c1 (centres undefined)	1.2	-22	0.9	1.2	-18
CCOC(=O)C(C)On1c(-c2cccc(Cl)c2)nc2ccc([N+](=O)[O-])cc21 (centres undefined)	0.1	89*	1.6	0.1	88*
Cn1c(SCc2c(Cl)cccc2Cl)nc(C(F)(F)F)cc1=O	1	3	1	1.1	-9
CCn1c(NC(=O)c2ccc(COc3ccc(C)cc3[N+](=O)[O-])o2)nc2ccccc21	0.8	16	1	0.8	15
O=C(O)c1nn(-c2ccc(Cl)cc2)ccc1=O	1.1	-9	1.2	1.1	-7
CC(=O)c1c(N2CCN(Cc3ccc4c(c3)OCO4)CC2)nc(=S)n(-c2ccccc2)c1C	0.8	24	1.5	1.1	-7
O=C(c1ccccc1F)N1CCN(S(=O)(=O)c2ccc3c(c2)OCCO3)CC1	0.5	49	1.6	0.1	93*
CSc1nc(=O)n2cccc(C)c2n1	1	-3	0.8	1	4
COC(=O)c1nc2n(n1)C(c1ccc(OC)c(OC)c1OC)C1=C(CCCC1=O)N2 (centres undefined)	0.7	28	1.4	1.1	-13
CCOc1ccc(N2C(=O)CC(N3CC(C)OC(C)C3)C2=O)cc1 (centres undefined)	1	-5	1.3	1.2	-16
Cn1c(SCCOc2ccc(Cl)cc2)nnc1-c1ccncc1	0.7	31	1.1	0.2	78*
CCOC(=O)CCc1c(C)nc(SCCN2CCCC2)c(C#N)c1C	0.6	36	1.5	0.7	30
COc1ccc(S(=O)(=O)N2CCCN(S(=O)(=O)c3ccc(OC)cc3C)CC2)c(C)c1	2.1*	-109	1	0.8	23
CCOc1ccc2nc(NC(=O)CSc3nc4cccnc4n3C)sc2c1	1.2	-23	1	1.1	-10
Cc1nc(N2CCN(c3ccccc3)CC2)[nH]c(=O)c1Cc1cccc2ccccc12	.	.	1.1	.	.
SMILES	CYP2C9 activ	CYP2C9 inh	PLAP activator	CYP2C19 act	CYP2C19 inh
O=S(=O)(Nc1nc2ccc(S(=O)(=O)N3CCCC3)cc2s1)c1ccc(F)cc1	0	100*	1.4	1	2
CCc1nnc(NC(=O)CSc2nnc(-c3c[nH]c4ccccc34)n2CCOC)s1	0.6	39	1.2	0.9	15
NC(=O)C1CCCN(C(=O)Nc2cccc3ccccc23)C1 (centres undefined)	1.1	-13	0.9	1	0
CCc1ccc(NC(=O)c2ccc(C3SCC(=O)N3CCc3ccccc3)cc2)cc1 (centres undefined)	0.3	66*	1.4	0.5	47
COc1cc(OC)c(OC)cc1/C=N/NC(=O)c1cc(-c2cccn2C)n[nH]1	0.8	24	1.6	0.9	11
Nc1nc(SCc2ccc(Cl)cc2Cl)n[nH]1	0.8	20	1.4	0.3	73*
Brc1ccccc1-c1nnc(COc2cccc3cccnc23)o1	2.9*	-187	1.5	0.1	91*
COc1ccc(C(=O)Nn2c(SCC(=O)NC3CCCC3)nc3ccccc3c2=O)cc1	0.8	18	0.9	1	-2
NC(=O)C1(N2CCCCC2)CCN(c2nc(-c3ccccc3)cs2)CC1	0.1	88*	1.1	0	95*
COCCn1c(-c2ccc(Cl)cc2)cnc1SCC(=O)NCc1cccs1	0.1	86*	1.8	0.1	92*
Cc1ccc(CCNC(=O)C2CCCN(c3nc4ccccc4o3)C2)cc1 (centres undefined)	0.5	50*	1	0.4	61*
Cc1ccc(C)c(C(=O)CC2(O)C(=O)Nc3ccccc32)c1 (centres undefined)	1	-4	0.8	0.8	19
CC(C)(C)c1csc(NC(=O)c2ccc(Cl)s2)n1	0.7	31	1.2	0.8	15
Fc1ccccc1N1CCN(CCCNc2ccc3nncn3n2)CC1	1	2	0.9	0.6	37
C=C(Cl)COc1ccc2c(CCCC)cc(=O)oc2c1	0.1	92*	0.6	0.1	91*
O=C(CN(CC1CCCO1)S(=O)(=O)c1ccc(S(=O)(=O)NCC2CCCO2)cc1)Nc1ccccc1 (centres undefined)	0.1	90*	1	0.6	39
Cn1c(=O)[nH]c(=O)c2c1nc(NCCCn1ccnc1)n2Cc1ccc(F)cc1	0.2	78*	1.5	0.3	68*
O=C(c1cccc(S(=O)(=O)NCCOc2ccccc2)c1)N1CCN(c2ncccn2)CC1	0.1	87*	1.2	0.1	87*
O=C(CN1C(=O)c2ccccc2S1(=O)=O)N1CCc2ccccc2C1	0.9	13	1.1	0.5	55*
CN(C)C/C(Cl)=C(\Cl)c1ccccc1	0.7	27	1.1	0.4	57*
Cc1cc(NC(=O)/C=C/c2ccccc2)no1	1	-2	0.7	0.9	7
Cc1nc2c(C(=O)NCc3ccc4c(c3)OCO4)c[nH]n2c(=O)c1Cl	0.2	77*	1.2	1.1	-12
O=C1CC(Nc2ccc(N3CCOCC3)cc2)C(=O)N1c1ccccc1 (centres undefined)	1.1	-7	1	0.8	22
Cc1ccc(-n2c(SCC(=O)NCc3cccs3)nnc2-c2ccoc2C)cc1	0.2	78*	1.5	0.1	93*
CCOC(=O)C1CCN(C(=O)Nc2ccc3snnc3c2)CC1	0.7	28	0.9	0.5	51*
SMILES	CYP2C9 activ	CYP2C9 inh	PLAP activator	CYP2C19 act	CYP2C19 inh
O=S(=O)(NCc1ccc2c(c1)OCO2)c1cccc(S(=O)(=O)N2CCOCC2)c1	0.7	35	1.1	0.3	75*
Cc1cc(C(C)(C)C)oc1C(=O)N(CC(=O)NC1CCCC1)Cc1ccccc1Cl	0.5	54*	1.5	0.7	35
C=CCNc1nc(-c2ccc(Cl)cc2)cs1	1	1	1	0.7	32
COCCNC(=O)c1c[nH]c2ccc(S(=O)(=O)N3CCC4(CC3)OCCO4)cc2c1=O	0.8	20	1.2	0.9	12
COc1ccc(CN(C(=O)CN2C(=O)C(C)Oc3ccccc32)C2CCCC2)c(OC)c1 (centres undefined)	0.1	88*	1.6	0.2	81*
O=C(CN1CCN(C2CCCCC2)CC1)c1ccc2cc[nH]c2c1	0.9	14	0.9	0.9	7
